Source: PubChem BioAssay (National Center for Advancing Translational Sciences (NCATS))
IL2 activator – qHTS of IL-2 Activators; IL-2 activation reporter assay, cell-based qHTS; stimulated with anti-CD3/CD4/CD28 beads; in transgenic mouse T cells; activation, % (series mostly up to about 46 µM); 360,000 tested, 0.065% active; AID 652025, 2013; in the data active means activation above about 50%; inconclusive means mostly about 30% to 49%
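Unstimulated transgenic mouse T cells; 60-min compound exposure; bead-based TCR/CD4/CD28 stimulation; 18 h culture, 37 degrees C; dual fluorescence (EGFP, DsRed) plate cytometry.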
BRCA1 expr act – qHTS Assay to Identify Small Molecule Activators of BRCA1 Expression | MCF7-BRCA1-FFLuc reporter, luminescence, 48 h; response scale: scaled: vehicle 0%, 10 µM genistein 100% | Potency, µM (series often up to 46.1 µM), usual class: activators | 380,000 tested, 1.1% active | AID 624202, 2012; further: nearly all actives have a fitted effect of over 80% in size
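Using MCF7 cells harboring a BRCA1 firefly luciferase reporter, plated 2 h before compound pinning, the screen measured luminescence after 48 h incubation. Responses were normalized to DMSO and 10 microM genistein, then fitted for concentration-effect.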
gsp agonist – qHTS for Agonist of gsp, the Etiologic Mutation Responsible for Fibrous Dysplasia/McCune-Albright Syndrome: qHTS; gsp mutant cells, cAMP HTRF, 30 min; 340,000 tested, 0.13% active; Potency, µM (titrated, usually from 76.9 µM), hits mostly activators; active means well fitted activation curve with a large enough effect; inconclusive means small, poorly fitted or top-dose-only effect, or another doubt; inactive means no such curve, though single readings can be large or run the other way; cell line not stated here;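 further: phosphodiesterase inhibitor Ro 20-1724 added with compounds to block cAMP breakdown; nearly all actives have a fitted effect of over 60% in size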
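Cells in DMEM/10% FBS with G418 were pretreated with compounds in DMSO plus […] (300 uM stock) for 30 min at 37C. cAMP was measured by HTRF (cAMP-d2 plus anti-cAMP antibody-K) after 30 min at room temperature.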
gsp antagonist – qHTS for Antagonists of gsp, the Etiologic Mutation Responsible for Fibrous Dysplasia/McCune-Albright Syndrome: qHTS. gsp-mutant cells, cAMP HTRF, 30 min. AID 624288, 2012. 340,000 tested, 0.4% active. Potency, µM (top dose mostly 76.9 µM), usual class: inhibitors; calls by dose curve; cell line not stated here;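 further: intracellular cAMP measured with PDE inhibitor Ro 20-1724 present during compound exposure; nearly all actives have a fitted effect of over 65% in size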
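Measurement of cellular cAMP by homogeneous time-resolved fluorescence following a 30 min compound exposure at 37C. The PDE inhibitor […] was present throughout; the assay buffer was DPBS with 0.05% BSA and 0.005% Tween 20.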
mIDH1 inhibitor – qHTS for Inhibitors of mutant isocitrate dehydrogenase 1 (IDH1): qHTS. Potency, µM (titrated, usually from 76.6 µM), usual class: inhibitors. IDH1-R132H enzyme, NADPH consumption, diaphorase/resazurin fluorescence. 390,000 tested, 0.093% active; further: nearly all actives have a fitted effect of over 65% in size
Target sequence (O75874 whole entry R132H, stated change not applied): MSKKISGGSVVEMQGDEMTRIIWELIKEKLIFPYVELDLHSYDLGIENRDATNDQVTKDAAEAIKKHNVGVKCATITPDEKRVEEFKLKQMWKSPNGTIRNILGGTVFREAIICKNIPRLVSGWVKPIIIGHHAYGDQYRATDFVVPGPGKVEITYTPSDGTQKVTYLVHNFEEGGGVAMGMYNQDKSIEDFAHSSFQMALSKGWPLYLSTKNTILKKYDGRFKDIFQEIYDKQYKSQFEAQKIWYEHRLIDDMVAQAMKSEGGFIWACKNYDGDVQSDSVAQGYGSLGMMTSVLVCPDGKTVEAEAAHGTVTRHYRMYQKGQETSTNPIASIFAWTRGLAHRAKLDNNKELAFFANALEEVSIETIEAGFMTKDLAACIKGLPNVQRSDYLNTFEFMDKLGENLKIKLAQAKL
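IDH1-R132H (0.5 ug/mL dispensed) in pH 7.5 Tris buffer was preincubated 30 min with compound, then given a substrate mix of 0.016 mM NADPH and 2 mM alpha-KG for 80 min at room temperature; remaining NADPH was read by diaphorase/resazurin fluorescence.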
Large screens that a line does not name were inactive. Shown are actives, neighbours in structure and some others; about 1.5% of the full set was active somewhere. Unless noted, the call rests on the fitted dose curve; in most records, active means well fitted curve in the direction sought with a large enough effect; inconclusive means small, poorly fitted or top-dose-only effect, or another doubt; inactive means no such curve, though single readings can be large; an effect the other way counts as inactive or inconclusive.

Cc1ccnc(Nc2nc(-c3ccc(O)cc3)cs2)c1	BRCA1 expr act inconclusive
CCOC(=O)N1CCN(/[N+]([O-])=N/Oc2ccc(C(F)(F)F)cc2[N+](=O)[O-])CC1	none (no result: IL2 activator, gsp agonist, gsp antagonist, mIDH1 inhibitor)
CCc1ccc2oc(-c3ccc(OC)cc3)cc(=Nc3c(C)n(C)n(-c4ccccc4)c3=O)c2c1	gsp antagonist 28.2µM
CCCCSc1nnc2n(-c3ccc(OC)cc3)c(=O)c3c4c(sc3n12)COC(C(C)C)C4 (configuration not stated)	none (no result: IL2 activator, BRCA1 expr act, gsp agonist, gsp antagonist)
C=C(C)CNC(=O)c1ccc2nc(Cc3ccc(OC)cc3)oc2c1	BRCA1 expr act 10µM
Cc1cc(/C=N\NC(=O)COc2cccc3cccnc23)c(C)n1-c1ccc(Br)cc1	gsp agonist inconclusive
O=[N+]([O-])c1ccccc1CSc1nnc2ccccn12	BRCA1 expr act inconclusive
Clc1ccc(-c2noc(CN3CCCC3)n2)cc1	BRCA1 expr act 12.6µM
CC(=O)N1CCc2cc(S(=O)(=O)NC(CC(C)C)C(=O)NCCc3ccc(C)cc3)ccc21 (configuration not stated)	none (no result: IL2 activator, BRCA1 expr act, gsp agonist, gsp antagonist)
O=c1c2ccccc2nnn1-c1ccccc1	none
CCOc1ccccc1NC(=O)Cn1c(=O)n(-c2ccc(C)cc2)c(=O)c2c1cnn2C	none (no result: IL2 activator, BRCA1 expr act, gsp agonist, gsp antagonist)
O=C(Nc1ccc(N2CCN(c3ccc(F)cc3)CC2)c(C(=O)O)c1)c1ccccc1F	none (no result: IL2 activator, BRCA1 expr act, gsp agonist, gsp antagonist)
COc1ccc(OC(=O)c2c(C)nn(-c3ccccc3)c2C)cc1	BRCA1 expr act inconclusive
CSc1nc(-c2ccc(Cl)cc2)nn1S(=O)(=O)c1ccc(Cl)cc1	BRCA1 expr act 10µM
CC(C)c1cnc2c(c1SCC(=O)Nc1ccc(OC(F)(F)F)cc1)c(=O)n(C)c(=O)n2C	none (no result: IL2 activator, BRCA1 expr act, gsp agonist, gsp antagonist)
CC(=O)C1CCCN(C(=O)c2ccc3oc(CCc4ccccc4)nc3c2)C1 (configuration not stated)	none
CCOC(=O)CNC(=S)N(Cc1ccco1)Cc1ccccc1Cl	gsp antagonist 39.8µM
COc1ccccc1C(=O)Nc1ccc(C(=O)Nc2ccccc2C(=O)O)cc1	gsp agonist inconclusive, gsp antagonist 35.5µM
O=C(COc1ccc(F)cc1)NC1CC(=O)N(c2ccc3c(c2)OCCO3)C1 (configuration not stated)	none (no result: IL2 activator, gsp agonist, gsp antagonist)
CS(=O)(=O)N1CCc2cc(C(=O)Nc3ccc(Cl)c(C(F)(F)F)c3)ccc21	none (no result: IL2 activator, gsp agonist, gsp antagonist)
CCc1ccc(-c2ccc(SCc3ccccn3)nn2)cc1	BRCA1 expr act 5µM
O=C(Nc1sc2c(c1C(=O)O)CCCC2)c1cccc(Cl)c1	BRCA1 expr act 11.2µM, gsp antagonist inconclusive
O=C1CC(N2CCC(c3nc4ccccc4s3)CC2)C(=O)N1Cc1ccccc1 (configuration not stated)	gsp antagonist 35µM
COc1ccc(N(C(=O)c2ccco2)C(C(=O)NC2CCCC2)c2ccc(N(C)C)cc2)cc1 (configuration not stated)	none
CCN(CC)C(=O)c1ccc(COc2ccccc2Br)o1	BRCA1 expr act 7.1µM
c1ccc(OCCOc2ncnc3ccccc23)cc1	BRCA1 expr act 10µM
c1ccn2c(SCc3cn4ccsc4n3)nnc2c1	BRCA1 expr act 5µM
CCc1cccc(NC(=O)C2CCCN2S(=O)(=O)c2ccc3nc(-c4ccccc4)[nH]c3c2)c1 (configuration not stated)	none (no result: IL2 activator, BRCA1 expr act, gsp agonist, gsp antagonist)
Cc1nc2cc3ccccc3cc2c(=O)[nH]1	BRCA1 expr act 11µM
O=[N+]([O-])c1ccc(NN=C(c2ccccc2)c2ccccc2)nc1	none
O=C(COC(=O)c1ccccc1[N+](=O)[O-])c1ccc2c(c1)OCO2	BRCA1 expr act inconclusive
CCc1ccc2oc(-c3ccc(OC)cc3)cc(=Nc3cccc(C(=O)O)c3)c2c1	none (no result: gsp antagonist)
Cc1cccnc1NC(=S)NC(=O)c1oc2ccccc2c1C	BRCA1 expr act 2.8µM
COc1cccc(COC(=O)C(Cc2ccccc2)NC(=O)c2ccco2)c1 (configuration not stated)	none (no result: gsp antagonist)
CC(=O)Nc1cc(-c2ccc(N)cc2)cn2c(-c3cccc(C(F)(F)F)c3)cnc12	none (no result: gsp agonist, gsp antagonist, mIDH1 inhibitor)
O=C(/C=C/c1ccccc1Cl)NCc1cccs1	BRCA1 expr act 3.98µM
